IL2 activator = qHTS of IL-2 Activators | IL-2 activation reporter assay, cell-based qHTS; stimulated with anti-CD3/CD4/CD28 beads; in transgenic mouse T cells | AID 652025, 2013 | 360,000 compounds, 0.065% hits | activation, % (series mostly up to about 46 µM); in the data active = activation above about 50%; inconclusive = mostly about 30% to 49%; also: 0% is about no effect
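EGFP and DsRed fluorescence is measured by plate cytometry in unstimulated transgenic mouse T cells exposed to compound for 60 minutes, then stimulated 18 hours at 37 degrees C with anti-CD3/anti-CD4 beads plus anti-CD28.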
B2AR arrestin = qHTS assay of beta-arrestin-biased ligands of beta2-adrenergic receptor. beta-arrestin recruitment to beta2AR, cell-based reporter. Potency, µM (series often up to 46.1 µM), without a hit: top-dose activation, actives largely listed as activators. 330,000 compounds, 0.02% hits;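 also: potency is read from the fitted curve at half-maximal effect; 0% = DMSO controls and full agonism = EC100 isoproterenol or metaproterenol; nearly all actives have a fitted effect of over 65% in size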
Target sequence (P07550 whole entry, looked up): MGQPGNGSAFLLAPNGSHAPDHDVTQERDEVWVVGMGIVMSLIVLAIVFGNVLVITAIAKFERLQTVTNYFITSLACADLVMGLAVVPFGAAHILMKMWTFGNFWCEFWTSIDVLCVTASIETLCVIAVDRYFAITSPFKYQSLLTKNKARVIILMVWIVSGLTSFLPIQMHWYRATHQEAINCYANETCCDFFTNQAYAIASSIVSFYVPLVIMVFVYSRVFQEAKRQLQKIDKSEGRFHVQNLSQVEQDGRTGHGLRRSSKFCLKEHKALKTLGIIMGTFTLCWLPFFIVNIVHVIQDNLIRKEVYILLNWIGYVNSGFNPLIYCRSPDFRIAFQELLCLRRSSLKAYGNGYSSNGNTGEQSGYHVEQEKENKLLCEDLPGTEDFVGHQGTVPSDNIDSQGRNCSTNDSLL
PINK1 modulator = A Quantitative High throughput Screen to Identify Chemical Modulators of PINK1 Expression; 410,000 compounds, 0.2% hits; AID 624263, 2012; Potency, µM (highest dose often 76.6 µM), for inactives: at the top dose activation (PINK1 increase), most hits filed as activators; PINK1 immunofluorescence, high-content cytometry, 24 h; active = well fitted activation curve with a large enough effect; inconclusive = small, poorly fitted or top-dose-only effect; cell line not stated here; also: potency is read from the fitted curve at half-maximal effect; % of control where 0% means no effect; nearly all actives have a fitted effect of over 65% in size
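Decision-based qHTS: stable cells, 24 h exposure to five compound concentrations, CCCP as control. Fixed cells stained for PINK1 plus nuclear, mitochondrial and cell markers, cytometer read.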
PKM2 activator = qHTS Assay for Activators of Human Muscle isoform 2 Pyruvate Kinase | purified PKM2, Kinase-Glo ATP luminescence, activation; response scale: 0% is enzyme alone, no compound | Potency, µM (highest dose often 57.5 µM), inactives show top-dose activation, usual class: activators | 260,000 compounds, 0.34% hits | AID 1631, 2009; also: potency is read from the fitted curve at half-maximal effect; % is scaled to controls: 0 for no effect and ±100 for the full control effect; nearly all actives have a fitted effect of over 55% in size
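hPK-M2, >95% pure; 0.1 mM ADP / 0.5 mM PEP final; imidazole pH7.2 buffer w/ 7 mM MgCl2, 50 mM KCl; 1 h RT; Kinase-Glo lum. Intermediate enzyme activity for dual inhibitor/activator qHTS.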
Epigenetic reg = Quantitative High-Throughput Screen for Regulators of Epigenetic Control; murine LDR cells, GFP reporter derepression, 30 h; Potency, µM (doses to about 53.9 µM), for inactives: top-dose GFP activation, usual class: activators; 280,000 compounds, 0.2% hits; also: potency is read from the fitted curve at half-maximal effect; % of control where 0% means no effect; nearly all actives have a fitted effect of over 60% in size
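GFP-positive cell count by laser-scanning cytometry (objects 20–120 um) after 30 h, 37 C compound exposure of murine LDR cells; reporter is CMV-GFP integrated at a silenced locus, inducible by HDAC or DNMT inhibitors.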
Active calls of the source: *; ? = inconclusive; nt = not tested or not shown. Compounds with a hit are over-represented: about 0.58% of the library has one in this group of screens. Unless noted, calls follow the shape of the dose curve; as a rule, active = well fitted curve in the direction sought with a large enough effect; inconclusive = small, poorly fitted or top-dose-only effect, or another doubt; inactive = no such curve, though single readings can be large; an effect the other way counts as inactive or inconclusive.

SMILES | IL2 activator | B2AR arrestin | PINK1 modulator | PKM2 activator | Epigenetic reg
O=C(Nc1ccccc1Cc1ccccc1)c1ccccc1NS(=O)(=O)c1ccc(Cl)s1 | -5 | 0% | 11µM* | -2% | -1%
COC(=O)CC(NC1CCN(c2nc(C)c3cc4c(cc3n2)CCC4)CC1)C(=O)OC (centres undefined) | nt | nt | 0% | nt | nt
CCN(CC)S(=O)(=O)c1cc([N+](=O)[O-])ccc1NNC(=O)Nc1ccc(Cl)c(Cl)c1 | -1 | 0% | 14µM* | -10% | -1%
O=C(Nc1cccc([N+](=O)[O-])c1)c1cc2ccccc2cc1O | -3 | -1% | 2.5µM* | 3% | 0%
CCN(CC)c1ccc(N)cc1 | -1 | 0% | 14µM* | nt | nt
COc1cc(=O)n2c(c1C(=O)N(C)Cc1nonc1C)CCN(Cc1cccc3ccccc13)CC2 | nt | nt | -1% | nt | nt
Cc1c(C)c2cc(Cl)c(OCc3nn[nH]n3)cc2oc1=O | 1 | 4% | 2% | 28µM* | -5%
COC(=O)c1cc(CNC(=O)c2ccc3ncccc3c2)cc(NC(=O)c2ccccc2Cl)c1 | nt | nt | 0% | nt | nt
O=S(=O)(c1ccc(F)c(F)c1)N1CCN(Cc2ccc3c(c2)OCO3)CC1 | 1 | 0% | 1% | 0% | -2%
COc1ccccc1-c1ccnc(-n2ncc(C(=O)NC(C)(C)CO)c2C2CC2)n1 | nt | nt | 0% | nt | nt
COc1cc([N+](=O)[O-])ccc1NC(=S)Nc1cc(C(=O)OC(C)C)cc(C(=O)OC(C)C)c1 | 0 | 0% | 16µM* | -1% | -1%
N#C/C(=N\Nc1ccc([N+](=O)[O-])cc1)C(N)=S | -3 | 0% | 25µM* | -24% | 2%
O=C(CSc1nc2ccccc2n1Cc1ccccc1)N/N=C/c1ccccc1C(=O)O | 3 | 0% | 0% | -1% | -1%
CCCCCCc1cc2cc(-c3nnc(-c4ccccc4O)o3)c(=O)oc2cc1O | 0 | 0% | ? | -3% | 6.3µM*
Cc1nc2cc(OC3(C)CCN(Cc4ccc(OC(F)(F)F)cc4)C3)ccc2s1 (centres undefined) | -1 | nt | 45µM* | nt | nt
Cc1c(C(=O)NCC2(N3CCOCC3)CCCC2)cnn1-c1nccc(-c2ccccc2F)n1 | nt | nt | 1% | nt | nt
CCN(Cc1ccncc1)Cc1ccc2c(c1)CN(C(=O)c1ccccc1)CCO2 | nt | nt | -1% | nt | nt
COc1ccc(CNC(=O)Nc2cccs2)cc1OC | 0 | 0% | 0% | 18µM* | 0%
COC(=O)c1ccc(CN2CCOc3ccc(C(O)c4cccnc4)cc3C2)cc1 (centres undefined) | nt | nt | -1% | nt | nt
COC(=O)c1cn([C@@H]2C[C@@H](C(=O)Nc3cccc(SC)c3)N(C3CCCCCC3)C2)nn1 | nt | nt | 1% | nt | nt
CCOC(=O)c1c(NC(=O)CC2Sc3ccc(C(F)(F)F)cc3NC2=O)sc(C)c1C (centres undefined) | 1 | 0% | 19% | 1% | -1%
CCOC(=O)C1CCN(Cc2ccc(O)c3ncccc23)CC1 | -4 | ? | 25µM* | -1% | 5.6µM*
O=C(NCC1CCC2(CCN(Cc3ccc4ncccc4c3)CC2)O1)C1CCCO1 (centres undefined) | nt | nt | 0% | nt | nt
COc1ccc2c(c1OC)C(=O)N(c1cccc(C)c1)C2 | -2 | 0% | 0% | -18% | 1%
CCCOC(=O)C(C)n1c(-c2ccccc2)nc2ccccc2c1=O (centres undefined) | -1 | 0% | 8.9µM* | 23% | -1%
SMILES | IL2 activator | B2AR arrestin | PINK1 modulator | PKM2 activator | Epigenetic reg
Cc1ccc(NC(=S)Nc2ccc(C(C)C)cc2)cc1S(=O)(=O)N1CCCCCC1 | -1 | 2% | 11µM* | -20% | 1%
COc1cc(-c2c(OC)cccc2OC)cc2c1OCCN(Cc1cn[nH]c1-c1ccc(Cl)cc1)C2 | nt | nt | 0% | nt | nt
CC(Sc1ccc([N+](=O)[O-])cn1)C(=O)Nc1nccs1 (centres undefined) | 0 | 0% | 0% | 6.3µM* | nt
COc1cccc(-c2nc3cc4c(cc3cc2CN(C(=O)c2csc(C)n2)C2CC2)CCC4)c1OC | nt | nt | 1% | nt | nt
CCN(c1ccccc1)C1SC(=O)N(c2ccccc2)C1=O (centres undefined) | nt | nt | 0% | nt | nt
Cc1ccc(CN(C)C(=O)c2ccccc2Oc2ccccc2)o1 | -3 | -1% | -4% | 28µM* | ?
CCCCCCSc1cc(-c2nc3cc(C)ccn3c2NC2CCCCC2)ccc1OC | -1 | 0% | ? | nt | nt

High-throughput results deposited in PubChem BioAssay by National Center for Advancing Translational Sciences (NCATS).
